Reference: PubChem BioAssay AID701 (PCMD, 2007)
The whole screen tested about 33,000 compounds, of which about 70 (0.2%) were called active. Cut-off read from the data, not from the text of the source: active = inhibition above about 30%; inactive = the rest. These entries were drawn from the full list.

target: Coagulation factor XII (Homo sapiens) (UniProt P00748); assay: human FXIIa protease inhibitors, primary screen, biochemical, single well (AID 701); settings: purified human FXIIa, AMC substrate fluorescence, 2 h; at 10 µM; active compounds read high;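 note: 0% = enzyme with vehicle only and 100% = no enzyme blank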
Sequence (P00748 20-372 limits assumed): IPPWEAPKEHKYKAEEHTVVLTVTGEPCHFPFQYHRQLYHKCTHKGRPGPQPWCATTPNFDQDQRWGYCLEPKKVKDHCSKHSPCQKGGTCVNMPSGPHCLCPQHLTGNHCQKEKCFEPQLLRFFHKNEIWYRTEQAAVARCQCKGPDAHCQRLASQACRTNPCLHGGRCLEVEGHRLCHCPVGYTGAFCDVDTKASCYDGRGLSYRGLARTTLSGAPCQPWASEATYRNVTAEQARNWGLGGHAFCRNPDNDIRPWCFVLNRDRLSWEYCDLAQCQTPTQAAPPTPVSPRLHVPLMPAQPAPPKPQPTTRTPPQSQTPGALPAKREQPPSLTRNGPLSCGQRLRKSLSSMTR
Sequence (P00748 373-615 limits assumed): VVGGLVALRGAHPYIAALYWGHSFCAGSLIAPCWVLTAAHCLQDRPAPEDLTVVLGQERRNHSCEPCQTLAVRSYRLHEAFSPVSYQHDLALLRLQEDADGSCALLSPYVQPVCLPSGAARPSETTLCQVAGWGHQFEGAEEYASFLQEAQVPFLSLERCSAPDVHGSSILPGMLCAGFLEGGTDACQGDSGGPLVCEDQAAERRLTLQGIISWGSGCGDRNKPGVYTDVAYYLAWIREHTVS

inhibition, inactive:
COc1cc2c(cc1OC)C(C(=O)NCc1ccco1)C1c3ccccc3CCN1C2=O (stereo unspecified) 7.77%
COCCN(C(=O)c1ccco1)c1nnc(-c2ccc(OC)cc2)s1 7.18%
CCCCN1C(=O)CC(N2CCOCC2)C1=O (stereo unspecified) 4.3%
Cc1cccc(NC(=O)Cn2cc(C(=O)c3ccco3)c3ccccc32)c1 -10.1%
Cc1ccc(N(CC(=O)Nc2cc(C)cc(C)c2)S(=O)(=O)c2cccc3nonc23)cc1 17.2%
COc1ccc(-c2cc3nc(C)c(CCC(=O)NC(C)CCc4ccco4)c(C)n3n2)c(OC)c1 (stereo unspecified) -1.94%
CC1=C(C(N)=O)C(c2sccc2C)n2nnnc2N1 (stereo unspecified) 3.63%
CCOC(=O)c1nnn(-c2nonc2-n2cccc2)c1CN1CCC(C(=O)OCC)CC1 0.91%
O=C(CC1(O)C(=O)N(CN2CCOCC2)c2ccccc21)c1ccccc1 (stereo unspecified) -13.4%
CCOCCCNC(=O)C(NC(=O)c1ccc(=O)[nH]c1)c1ccc(C)cc1 (stereo unspecified) -13.5%
CC(O)CN(Cc1ccc(Cl)cc1)CC(C)O (stereo unspecified) 4.36%
COc1ccc(N(CC(=O)NC2CCCCC2)S(=O)(=O)c2c(C)[nH]c(=O)[nH]c2=O)cc1 6%
CC(=O)N1CCCc2cc(S(=O)(=O)CCC(=O)N3CCN(c4ccccc4)CC3)ccc21 -16.3%
O=C1CSC(c2cccc(F)c2)N1c1ccc(O)cc1 (stereo unspecified) 20.5%
CC(=O)c1c(C)[nH]c(C(=O)NCc2ccc(C)cc2)c1C 5.44%
Cn1c(=O)n(CCc2ccccc2)c(=O)c2c1nc1n2CCCN1c1ccccc1 -0.18%
O=C1CSC(c2ccc(Cl)cc2)N1 (stereo unspecified) -6.79%
OC(COc1cccc(OCC(O)CN2CCCC2)c1)CN1CCCC1 (stereo unspecified) 1.91%
COc1cccc(NC(=O)Cc2ccc(C)cc2)c1 3.98%
COc1cc(CC(=O)NCc2cccs2)cc(OC)c1OC 12%
Brc1ccc(Nc2c3c(nc4ncnn24)CCC3)cc1 -0.85%
CCN1CCN(C(c2cccnc2)c2cc(Cl)c3cccnc3c2O)CC1 (stereo unspecified) 11.8%
O=S(=O)(NCCNS(=O)(=O)c1ccccc1)c1ccccc1 15.1%
CCC(=O)NC(Nc1cc(C)ccn1)(C(F)(F)F)C(F)(F)F 5.79%
CCCNC(=O)c1ccccc1NC(=O)CSCc1ccc(OC)cc1 0.92%
CCCNC(=O)CN(Cc1ccccc1F)S(=O)(=O)c1ccc(C)cc1 16.6%
CC(=O)Nc1ccc(S(=O)(=O)N2CCSCC2)cc1 3.77%
Cc1cc(SCC(=O)c2ccccc2)nc(SCC(=O)c2ccccc2)n1 -15.6%
Cc1ccc(CCN2CC(C(=O)O)CC2=O)cc1 (stereo unspecified) 9.91%
O=C(NCCc1ccccc1)c1ccc(OCCOc2ccccc2)cc1 5.87%
CCOC(=O)c1[nH]cnc1C(=O)NC1CCCCC1 1.72%
COCCn1c(SCc2nc3cc(OC)c(OC)cc3c(=O)[nH]2)nnc1-c1ccncc1 3.73%
Cn1nnnc1SCC(=O)Nc1ccccc1C(=O)NC1CC1 -1.23%
O=S(=O)(N1CCCCC1)N1CCNCC1 4.16%
Cc1cc(C(=O)OC(C)C(=O)Nc2cccc(S(=O)(=O)N3CCOCC3)c2)c(C)o1 (stereo unspecified) 8.04%
CCn1c(SCC(=O)Nc2ccc(OC)c(OC)c2)nnc1-c1c[nH]c2ccccc12 5.25%
COc1cc(OC)cc(-c2cc3nc(C4CCN(C(=O)OC(C)(C)C)CC4)cc(=O)n3[nH]2)c1 -5.3%
COc1ccc(C2=NOC3(CC(=O)N(c4ccc(Cl)cc4)C3=O)C2)c(OC)c1 (stereo unspecified) -13.9%
Cc1cccc(-n2ncc3c(N4CCc5ccccc54)ncnc32)c1 4.16%
Cn1ccs/c1=N\S(=O)(=O)c1ccc(C(C)(C)C)cc1 6.13%
CC(CN1CCOCC1)c1ccccc1 (stereo unspecified) 7.84%
CCn1c(=O)c(=O)n(CC)c2cc(S(=O)(=O)N3CCc4ccccc43)ccc21 8.33%
COc1ccc(OCCCON2C(=O)c3ccccc3C2=O)cc1 3.44%
Cc1ccc(OCC(=O)N/N=C\c2ccco2)c(C)c1 5.38%
CCOCCOC(=O)C1=C(C)N(C)C(=O)NC1c1ccccc1F (stereo unspecified) 2.69%
O=C(NCc1ccccc1)C1CCCN(S(=O)(=O)c2cccs2)C1 (stereo unspecified) 3.39%
O=C(Nc1cc(-c2nn(CC(=O)N3CCCCC3)c(=O)c3ccccc23)ccc1N1CCOCC1)c1ccc(Cl)cc1 -11%
CC1CCCCC1NC(=O)C1CCCN1S(=O)(=O)c1cccc2nsnc12 (stereo unspecified) 10.7%
CC1CC(C)CN(C(=O)CSc2nnc(CSc3ncccn3)n2C)C1 (stereo unspecified) 1.36%
CCn1c(C)nc2cc(C(=O)NNS(=O)(=O)c3ccc(C)cc3C)ccc21 5.64%
COc1ccc(-n2c(C)csc2=S)cc1 1.97%
CCCCCN1CC(O)=C(c2ccccc2)C1=N -12.2%
O=C(Nc1cc2ccccc2oc1=O)C1CCCCC1 6%
Cc1nnc(SCC(=O)N2CCc3ccccc3C2)s1 -10.1%
Cc1ccc(CNC(=O)CCNS(=O)(=O)c2cccc3nonc23)cc1 7.33%
Cc1ccc(-n2c(CNc3ccc(F)cc3)nnc2SCC(=O)N2CCOCC2)cc1 0.69%
CCOC(=O)c1c(NC(C)=O)sc2c(O)c(Br)ccc12 5.45%
CCOC(=O)CN(Cc1ccc(OC)c(OC)c1)S(=O)(=O)c1ccc(OC)cc1 8.43%
CS(=O)(=O)N(CC(=O)N1CCN(Cc2ccccc2)CC1)c1ccc2c(c1)OCCO2 21.1%
COc1ccc(C2C(C#N)=C(/N=C/N3CCOCC3)OC3=C2C(=O)CC(C)(C)C3)cc1OC (stereo unspecified) 8.48%
COC(=O)CSc1snnc1-c1ccc(Cl)c(Cl)c1 5.67%
